Data as given in the supplement of paper PMC3334620.
The full ranking holds about 33,000 sequences; the median of “E-score (-0.5 to 0.5)” is about -0.0014, and the highest 2% start at about 0.25. The sample holds the highest values, similar sequences and a random draw of the others, so the mix is not that of the screen.

target: T1, Cad1 (UniProt P24813); experiment: PBM E-score (8-mer binding enrichment) (E-score (-0.5 to 0.5)); higher = stronger / more preferred TF binding; settings: protein concentration: 100 nM; construct: GST-full length
T1 sequence: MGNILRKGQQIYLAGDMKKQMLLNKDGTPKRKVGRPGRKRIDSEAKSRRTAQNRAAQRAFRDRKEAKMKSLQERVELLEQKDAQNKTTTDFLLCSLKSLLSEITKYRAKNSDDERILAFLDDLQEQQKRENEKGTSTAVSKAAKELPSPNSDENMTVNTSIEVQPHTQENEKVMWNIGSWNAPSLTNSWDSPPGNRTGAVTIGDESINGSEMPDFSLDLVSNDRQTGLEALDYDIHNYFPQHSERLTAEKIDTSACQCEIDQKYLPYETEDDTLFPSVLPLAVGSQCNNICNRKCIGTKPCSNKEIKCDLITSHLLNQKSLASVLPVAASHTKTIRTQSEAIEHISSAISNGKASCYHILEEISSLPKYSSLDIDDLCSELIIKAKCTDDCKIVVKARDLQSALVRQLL
Protocol: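 Universal 'all 10-mer' protein binding microarrays (Agilent AMADID 015681) probed with GST-tagged S. cerevisiae TFs (full-length or DBD) made by in vitro transcription/translation (PURExpress), about 100-200 nM. Bound TF was detected with fluorescent anti-GST. Each ungapped 8-mer (which stands for itself and its reverse complement) is scored by the PBM enrichment score (E-score), a modified Wilcoxon-Mann-Whitney statistic from -0.5 to +0.5, computed with the Universal PBM Analysis Suite. Scale: above 0.35 generally sequence-specific binding.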

Row | Sequence | PBM E-score
1 | GAGCATCC | -0.169
2 | AGCTGCGC | 0.0681
3 | ATCAGCAG | 0.191
4 | GGTCCGAA | 0.143
5 | ATAAGCAT | 0.0827
6 | CATCGATG | 0.169
7 | AAGACAAC | 0.336
8 | AATATTCG | 0.273
9 | ACAGCCAA | 0.0312
10 | AGACTCAG | 0.0244
11 | CCGGGTAG | 0.00529
12 | TCGAAACA | 0.251
13 | CTTGTACA | -0.0604
14 | AAGGCTGA | -0.00348
15 | AGCATCCA | -0.168
16 | ATAGTAAA | 0.225
17 | GACGTTAA | 0.245
18 | AAATTAAA | 0.257
19 | AATCGCGC | 0.327
20 | CCACACGC | 0.131
21 | AATACACC | 0.255
22 | CGTAATTA | 0.249
23 | CCAGATGA | -0.131
24 | CACCGTGC | 0.161
25 | AGAACAGC | 0.00791

Row | Sequence | PBM E-score
26 | GGCTGATA | -0.0873
27 | CCTGCTAA | -0.128
28 | ACGTGCGC | 0.122
29 | ATTACCAC | 0.161
30 | GCGGGCCC | -0.157
31 | CAAGAGGG | -0.247
32 | AATCCGGC | 0.104
33 | TGTAGTAA | 0.145
34 | ATGTCACC | 0.0545
35 | AGTACGCG | 0.26
36 | ATTCGTTG | 0.258
37 | ACAATTAA | 0.148
38 | CTCCGGAA | 0.00101
39 | AGCTCACG | -0.0493
40 | ACGGGTCT | -0.252
41 | ATTCCCGA | -0.241
42 | AAAAGTAT | 0.0548
43 | ATTAAAAT | 0.253
44 | ACGATCGA | 0.254
45 | ATAGACCG | -0.0498
46 | ACTTATAT | 0.202
47 | CCCGCGTC | 0.0369
48 | ACTCGACG | 0.0798
49 | TTGACCAA | 0.0548
50 | AATATTAC | 0.347

Row | Sequence | PBM E-score
51 | CTCATGGC | -0.0384
52 | ATCGCGAC | 0.195
53 | TAGTTATA | 0.068
54 | ATTTAGTC | 0.18
55 | GATTAGGA | -0.0959
56 | TAAACTAA | 0.186
57 | AGCCGTCG | 0.219
58 | ATGGGACC | -0.00547
59 | GTATTAAC | -0.0392
60 | CCCGCGCC | -0.118
61 | CTTAACTC | 0.0365
62 | TCTTAGCA | -0.0984
63 | CCTCCATC | -0.237
64 | CCAGCTGA | 0.155
65 | ACTAACAT | 0.255
66 | CCGGAACA | 0.108
67 | ATTAATGC | 0.167
68 | CGTGCCAC | -0.091
69 | ACTCGACT | -0.153
70 | CACTTCCC | -0.118
71 | ACGATTGC | 0.213
72 | CTTTATTA | 0.18
73 | AATCATAC | 0.0986
74 | AAATATGT | 0.277
75 | ACTATATC | 0.109

Row | Sequence | PBM E-score
76 | GCTCGCGA | 0.3
77 | CCTAGATA | -0.0467
78 | GATGACTA | 0.172
79 | ATAATTGG | -0.0135
80 | TACTTGAA | 0.0482
81 | AATAAAAA | 0.264
82 | AACCTTGG | -0.168
83 | ACACAAAA | 0.0974
84 | TGCAGAAA | 0.114
85 | CTTCACGC | 0.26
86 | ACACAGCC | 0.0823
87 | CTCGTAAC | 0.112
88 | CGGAAAAC | 0.221
89 | GACTCAAA | -0.0319
90 | CTAATTAA | 0.147
91 | TGATATAA | -0.0984
92 | ACAATTAC | 0.119
93 | CAATTTTA | 0.27
94 | AATAAATT | 0.282
95 | CAGAAGAC | 0.0287
96 | GACTCTAA | -0.118
97 | GTTAGCAA | 0.0595
98 | CACACTTC | 0.0239
99 | CGGACACA | 0.00739
100 | AACTTGAA | 0.109

Row | Sequence | PBM E-score
101 | CTAAGCAC | 0.294
102 | AACGGATA | 0.252
103 | ACGCACCC | -0.147
104 | AGTAAGCA | 0.241
105 | ACTCGCGG | 0.0242
106 | ACTGTTTG | -0.0907
107 | CCTAATTC | -0.115
108 | GAATATAA | 0.0963
109 | GTTCGAAA | 0.241
110 | CCGTAATA | 0.113
111 | ACATCATA | 0.105
112 | CAAATGGA | 0.0716
113 | ATGACTAG | -0.129
114 | TATTAAAA | 0.194
115 | TTACGCAA | 0.268
116 | ACCCGCAC | 0.0284
117 | CACGACTA | -0.148
118 | ACTGACTA | 0.116
119 | ACAAACAT | 0.145
120 | ACTTCACT | -0.00075
121 | GCACGAAA | 0.197
122 | GTTTGTTA | 0.202
123 | AAGAAGTA | 0.12
124 | GCTGAACC | -0.0931
125 | AGAGCGAG | -0.0569

Row | Sequence | PBM E-score
126 | CAAAAGCG | 0.0683
127 | ATCTTCAC | -0.0332
128 | CGACAGTC | -0.12
129 | AAGCGATA | 0.103
130 | AATTATTA | 0.249
131 | ACTAATCC | 0.242
132 | AATAATTC | 0.18
133 | AGCCATAT | -0.0728
134 | GATAGACA | -0.0074
135 | AAAATTCA | 0.284
136 | ACGTAATC | 0.286
137 | GATTACTA | 0.392
138 | AGTTGGAT | -0.0953
139 | ACATTGTC | 0.292
140 | AGGACGCG | -0.00704
141 | CATAGTAA | 0.141
142 | AGGGTTAG | -0.153
143 | AAATAAAT | 0.314
144 | TCCCGCGA | 0.0875
145 | CATCAGCA | 0.01
146 | CCTAGCAC | -0.199
147 | ATTATTAA | 0.384
148 | GTGTGACA | 0.0138
149 | CTTCTCGA | 0.0254
150 | GTTTACTA | 0.195

Row | Sequence | PBM E-score
151 | TTACCTAA | 0.334
152 | AATTGATA | 0.206
153 | ATGCGCGC | 0.238
154 | GCGGGTCC | -0.207
155 | GGAAAAGA | -0.191
156 | AACGATAT | 0.271
157 | ATAGAATC | -0.129
158 | TCAGCACA | 0.172
159 | ACAAGCGG | 0.0904
160 | GGTAATCA | 0.203
161 | CTGTGACA | 0.209
162 | ATTTGATG | 0.148
163 | ACTCCGTA | -0.228
164 | AAACCGCG | 0.271
165 | CCTGACTC | -0.139
166 | AGATCACA | -0.0498
167 | AAGTCTAG | -0.155
168 | AAACGTAC | 0.0592
169 | AACGTAAT | 0.261
170 | ATTGTGAA | 0.0555
171 | ACTCGTAA | 0.292
172 | ACGGATAT | 0.254
173 | CTGACAAA | 0.444
174 | CATGCGCA | 0.116
175 | ACCCGGAC | -0.179

Row | Sequence | PBM E-score
176 | CCTGCCCA | -0.0659
177 | TCTAATCA | 0.181
178 | AATGCATG | 0.254
179 | TTAACTAA | 0.291
180 | CCGGGGAC | -0.235
181 | AGGGGACG | -0.189
182 | GAATCAAC | 0.264
183 | CTAATTTA | 0.199
184 | AGCTCGCC | -0.0374
185 | CGCGCGCG | 0.214
186 | CGCGCGCC | 0.254
187 | ACTGTAGC | -0.136
188 | GGCGTCCC | -0.213
189 | AAAGATTA | 0.152
190 | CCTGACTA | 0.351
191 | AATCGTGC | 0.276
192 | AATTGATG | 0.251
193 | AGTATATG | 0.0763
194 | ACTAACTA | 0.00503
195 | CCGGAAAC | 0.125
196 | ACATAAGC | 0.107
197 | AAAGGACT | -0.224
198 | AGAGCCAG | -0.239
199 | AAAGTCGC | 0.124
200 | GCATATCA | 0.278

Row | Sequence | PBM E-score
201 | ACTAATTG | 0.197
202 | TAACCCGA | -0.00699
203 | ACTTGTGG | -0.0436
204 | CTTTGTAC | 0.0743
205 | TATATACA | 0.209
206 | CGACAGCA | 0.0252
207 | AACCCCGC | -0.159
208 | CTTCCTAA | 0.0434
209 | CTTGTTAA | -0.0916
210 | ACTAGGAT | -0.0418
211 | CGGAACAA | 0.29
212 | ACGATTAA | 0.0443
213 | ACTAAGCA | 0.181
214 | CCGAGTGC | 0.089
215 | AACCCCTC | -0.319
216 | ACGGACTC | -0.0126
217 | CACCGACA | -0.0582
218 | CGCGCAAC | 0.2
219 | ACCAATAG | -0.201
220 | AACGAACG | 0.0769
221 | GTATTTAA | 0.0263
222 | ATTTCTCA | 0.0134
223 | ATACTTGC | 0.0566
224 | ACTTATCT | 0.0827
